# Out of some 390,000 compounds screened, about 60 (0.02%) were called active. Cut-off read from the data, not from the text of the source: active = activity change below about -50%; inconclusive = between about -30% and that limit; inactive = weaker than that. The full list was thinned out, with actives kept by preference.
# Biological target: Mucolipin-1 (Homo sapiens) (UniProt Q9GZU1)
# Test: qHTS for Inhibitors of the Human Mucolipin Transient Receptor Potential 1 (TRPML1);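 note: stimulus is agonist 54-4 at its EC80 concentration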
# Conditions: TRPML1-inducible cells, Ca2+ dye fluorescence, FDSS; hits give low values; inhibition of EC80 agonist-evoked calcium signal
# Description: Mutations of human Mucolipin transient receptor potential 1 (TRPML1) cause type IV mucolipidosis (ML4), a devastating neurodegenerative disease in young children. […] Currently, there is no treatment for ML4. […] Under physiological conditions, TRPMLs regulate membrane trafficking by transducing information about PI(3,5)P2 levels into changes in juxtaorganellar Ca2+, thereby triggering membrane fusion/fission events in the late endocytic pathways (endolysosomal trafficking). In addition, TRPML1 mediates release of Fe2+ from late endosomes and lysosomes, which is essential for cellular iron metabolism. Thus, impaired ion (Ca2+ and Fe2+) homeostasis underlies lysosomal dysfunction and ML4 phenotypes. In ML4 cells, the problem is twofold. First, defective Ca2+-dependent membrane trafficking due to TRPML1-deficiency causes accumulation of lipids and other bio-materials in the lysosome. The second strike comes from the lysosomal iron overload (due to impairment of TRPML1's Fe2+ conductivity), which converts the accumulated materials into the nondegradable (resistant to lysosomal degradation) lipofuscin (also called aging pigment) in the lysosome. Lipofuscin accumulation dramatically compromises the functions of lysosomes.
# Niemann-Pick type C (NPC) disease is another lysosome storage disease (LSD) with severe neurodegeneration during the childhood. Currently, there is no cure for NPC. […] Thus, TRPML1 is likely to be an essential regulator of lysosome ion homeostasis. We specifically hypothesize that stimulating TRPML1's Fe2+/Ca2+ channel activity in the lysosome using synthetic agonists can alleviate neurodegeneration associated with ML4 or NPC.
# To this end, a high throughput screen was developed in a miniaturized format to screen against the Molecular Libraries Small Molecule Repository (MLSMR) to find small molecules that act either as inhibitors or agonist against the TRPML1 channel.
# NIH Chemical Genomics Center [NCGC]
# NIH Molecular Libraries Probe Centers Network [MLPCN]
# Assay Submitter (PI): Haoxing Xu, University of Michigan Ann Arbor
# TRPML1-DL cells are dissociated from flasks, counted and, brought up to a density of 500,000 cells per mL of media containing a 1X Tet inducer. Using a Multidrop Combi, 3 uL of this cell solution is dispensed to each well of a 1536 TC treated, black, clear bottom hi base plate for a final cell density of 1,500 cells per well. The assay plates are incubated overnight (approximately 16 hours) at 37 degrees C and 5% CO2. Using a Multidrop Combi, 2 uL of ABD Ca8 no wash dye plus quencher is added to each well. The assay plates incubate at room temperature in the dark for 45-90 minutes. The assay plate is read on the FDSS using the following protocol: 10 second baseline read, 23 nL of compounds and controls are added using 1536 pintool, agonist read for 110 seconds, 1 uL EC80 addition (4 uM final 54-4 diluted in media), antagonist read for 110 seconds.
# % is set by controls: 0 for no effect and ±100 for the full control effect.
# Sequence of Mucolipin-1 (Homo sapiens) (Q9GZU1 whole entry, looked up): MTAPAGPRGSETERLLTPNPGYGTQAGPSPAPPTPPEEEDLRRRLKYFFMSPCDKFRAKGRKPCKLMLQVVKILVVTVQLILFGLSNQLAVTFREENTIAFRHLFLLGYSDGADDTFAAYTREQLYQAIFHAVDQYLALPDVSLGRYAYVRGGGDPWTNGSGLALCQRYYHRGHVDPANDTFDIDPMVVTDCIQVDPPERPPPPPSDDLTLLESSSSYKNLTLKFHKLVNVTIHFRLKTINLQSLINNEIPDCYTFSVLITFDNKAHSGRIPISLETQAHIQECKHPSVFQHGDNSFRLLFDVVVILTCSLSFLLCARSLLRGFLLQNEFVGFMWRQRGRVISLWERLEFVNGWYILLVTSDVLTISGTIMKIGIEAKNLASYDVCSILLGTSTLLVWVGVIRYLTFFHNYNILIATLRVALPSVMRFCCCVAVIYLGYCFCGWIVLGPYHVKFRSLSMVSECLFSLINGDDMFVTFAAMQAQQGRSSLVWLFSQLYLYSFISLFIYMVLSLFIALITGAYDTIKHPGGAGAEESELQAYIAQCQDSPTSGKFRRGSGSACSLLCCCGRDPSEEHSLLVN
row,SMILES,"activity change, negative = inhibition"
1,COc1ccc(Br)cc1C1C2C=CCC(C)C2C(=O)N1Cc1ccccc1 (centres undefined),20.3% (inactive)
2,Cc1ccccc1C(=O)NCc1nc(-c2ccc(Cl)cc2)no1,-1.57% (inactive)
3,Cc1c(NS(=O)(=O)c2ccc(Cl)cc2)c(=O)n(-c2ccccc2)n1C,-2.41% (inactive)
4,CCC(=O)N1CCc2cc(Br)cc(S(=O)(=O)CCC(=O)N3CCN(c4ccc(F)cc4)CC3)c21,-21.4% (inactive)
5,COC(=O)c1ccc(NC(=O)c2cnn(-c3ccc(Cl)cc3)c2C2CCN(C(=O)OC(C)(C)C)CC2)cc1,-3.85% (inactive)
6,Cc1ccc(-c2nn3c(=O)cc(CN4CCN(C(=O)Nc5cccc(C(F)(F)F)c5)CC4)nc3s2)cc1,-11.5% (inactive)
7,Cc1cc2c(cc1C)C(c1cccc(OC(C)C)c1)CC(=O)N2 (centres undefined),-6.57% (inactive)
8,COc1cccc(Cn2c(SCc3ccc(C(=O)N4CCCCC4)cc3)nc3ccncc32)c1,17.2% (inactive)
9,COc1cc(OC)cc(-c2nc3nc(C)c(CCC(=O)Nc4ccccc4)c(C)n3n2)c1,-13.4% (inactive)
10,COc1ccccc1-c1ccnc2[nH]n(-c3ccccc3)c(=O)c12,-0.876% (inactive)
11,CCN(CC)CCNC(=O)c1cc2c(=O)oc3ccc(C)cc3c2s1,-8.55% (inactive)
12,CNC(=O)[C@]1(C(F)(F)F)C[C@H](CCc2ccccc2)CCCO1,7.15% (inactive)
13,Cc1cccc2c1-c1sc(C(=O)Nc3ccc(F)cc3F)cc1CO2,18.7% (inactive)
14,Cc1cccc(Cn2c(SCc3ccc(C(=O)N4CCC(C)CC4)cc3)nc3ccncc32)c1,10.3% (inactive)
15,COc1cc(OC)cc(C(=O)Nc2c(C(=O)Nc3ccc(F)cc3)oc3ccccc23)c1,-0.263% (inactive)
16,Cc1ccc(Cl)cc1NC(=O)CSc1nccn1C,0.294% (inactive)
17,CCn1cc2nc(SCc3ccccc3Cl)n(CCc3ccccc3)c(=O)c2n1,-16.2% (inactive)
18,Cc1ccc(CN(C(=O)c2ccccc2[N+](=O)[O-])c2ccccn2)cc1,3.72% (inactive)
19,Cc1cccc(C(=O)Nc2ccc(-c3nc4ncccc4o3)cc2C)c1,-6.3% (inactive)
20,CCc1ccc2ncc3c(-c4ccc(C)cc4)nn(CC(=O)NCc4ccccc4)c3c2c1,1.33% (inactive)
21,Cc1ccc(Cl)cc1N(C)C(=O)Cn1nc(Cc2cccnc2)c2ccccc2c1=O,-7.38% (inactive)

row,SMILES,"activity change, negative = inhibition"
1,O=C(Nc1cccc2cccnc12)C(F)(F)F,-10.4% (inactive)
2,COC(=O)c1scc(-c2ccc(C)cc2)c1S(=O)(=O)Nc1cc(Cl)c(OC)cc1OC,37.6% (inactive)
3,CCOC(=O)c1ccc(-c2ccc(/C=C(\C#N)C(=O)Nc3ccc(OCC)cc3)o2)cc1,10.3% (inactive)
4,Cc1ccc(NC(=O)CSc2nc3c([nH]c4ccccc43)c(=O)n2-c2ccccc2)cc1Cl,-8.82% (inactive)
5,COc1ccc(NC(=O)NC(C)c2c(-n3cccc3)sc(C)c2C)cc1OC (centres undefined),12.5% (inactive)
6,COc1cc(OC)c2c(C)cc(=O)oc2c1C(CCN1CCCCC1)c1ccc(N(C)C)cc1 (centres undefined),-6.66% (inactive)
7,COc1cc(NC(=O)Cn2nc(-c3ccc(C)c(C)c3)ccc2=O)cc(OC)c1,-17.3% (inactive)
8,O=C(CCS(=O)(=O)c1cc(Br)cc2c1N(C(=O)C1CC1)CC2)Nc1ccc(Br)cc1F,-10.7% (inactive)
9,CCOC(=O)C1CCN(C(c2ccc(F)cc2)c2sc3nc(-c4ccco4)nn3c2O)CC1 (centres undefined),-5.17% (inactive)
10,Cc1cccc(N2CCN(C(=O)c3cnc(N4CCCC4)nc3C)CC2)c1C,12.6% (inactive)
11,COC(=O)c1ccccc1NC(=O)Cn1c(=O)n(-c2cccc(C(F)(F)F)c2)c(=O)c2c(C)c(C)sc21,-25.8% (inactive)
12,CC1CN(C(=O)N2CCC(C(=O)NCc3ccco3)CC2)c2cc(Cl)ccc2O1 (centres undefined),31.2% (inactive)
13,Cc1ccccc1CNC(=O)CSc1nnc(C)c2c(C)n(-c3ccccc3)nc12,2.86% (inactive)
14,Cc1ccccc1CN1CCC(CNC(=O)c2c(C)oc3ncnc(N4CCCCC4)c23)CC1,3.2% (inactive)
15,Cc1cc(F)ccc1NC1(c2ccccc2)C(=O)c2ccccc2C1=O,2.11% (inactive)
16,COc1ccc(S(=O)(=O)c2c(Nc3cccc(Cl)c3)sc(C(=O)c3ccccc3)c2N)cc1,17% (inactive)
17,COc1ccc(NC(=O)c2cc3cc(C)ccc3n2C)cc1,-10.1% (inactive)
18,O=C(NCCC1=CCCCC1)c1ccc2c(c1)N(Cc1ccccc1F)C(=O)c1ccccc1S2(=O)=O,3.43% (inactive)
19,CC(C)c1ccc(NC(=O)c2ccc3c(O)c(S(=O)(=O)c4ccccc4)c(=O)[nH]c3c2)cc1,8.74% (inactive)
20,COc1cccc(CNC(=O)CCc2nc(-c3ccc(C)cc3)no2)c1,15.3% (inactive)
21,COC(=O)c1ccc(-c2nc3cc(NC(C)=O)ccc3o2)cc1,12.1% (inactive)

row,SMILES,"activity change, negative = inhibition"
1,Cc1cc2c(cc3c(SCc4nc(-c5ccccc5)oc4C)nnc(C)n32)o1,11.7% (inactive)
2,Cc1cc(NC(=O)c2ccc(-c3ccc(Cl)cc3)o2)cc(-c2nc3ncccc3o2)c1O,-5.56% (inactive)
3,Cc1ccc(S(=O)(=O)N(CC(=O)Nc2ccc(Cl)cc2Cl)c2ccccc2C)cc1,59.9% (inactive)
4,CCN(CC)CCNC(=O)Cn1ncc2c3ccccc3n(Cc3ccccc3C)c2c1=O,1.87% (inactive)
5,COc1ccc(Cl)cc1NC(=O)Cn1c(=O)c2ccccc2n2nncc12,11.3% (inactive)
6,Cn1c(=O)c2sccc2n2c(CCC(=O)NCc3ccccc3Cl)nnc12,2.41% (inactive)
7,COc1cccc(-c2nnc(SCC(=O)N3CCC(C)CC3)o2)c1,0.454% (inactive)
8,Cn1cc(S(=O)(=O)N2CCCCCC2)cc1C(=O)N1CCN(c2ccc(F)cc2)CC1,-18.5% (inactive)
9,O=C(Nc1ccc2nc(SCC(=O)N3CCCc4ccccc43)sc2c1)c1ccc(F)cc1,-5.54% (inactive)
10,COc1ccc(NC(=O)C2CCCN(S(=O)(=O)c3c(C)[nH]c(=O)[nH]c3=O)C2)c(OC)c1 (centres undefined),-13.7% (inactive)
11,COc1ccc(CCC(=O)NCc2ccc3c(c2)CCN3C(=O)c2ccc(F)cc2)cc1,-24.8% (inactive)
12,CN1CCN(/[N+]([O-])=N/Oc2ccc([N+](=O)[O-])cc2[N+](=O)[O-])CC1,-8.85% (inactive)
13,O=C(NCc1ccc(F)cc1)c1ccc2nc(N3CCCCC3)sc2c1,-15.1% (inactive)
14,COc1ccc(CNC(=O)c2ccc(NC(=O)N3CC4CCCN4c4ccccc43)cc2)cc1 (centres undefined),12% (inactive)
15,CCN(CC)c1nn2c(=O)c(C(=O)NCCc3ccccc3)cnc2s1,26.2% (inactive)
16,Cc1ccc(CNC(=O)C2(C(F)(F)F)C/C(=C\CCO)CCCO2)o1 (centres undefined),-4.32% (inactive)
17,COC(=O)CCc1ccccc1S(=O)(=O)N(CCC(=O)OC)Cc1ccccc1,-2.45% (inactive)
18,COc1ccc(NC(=O)CSc2nc3ccccc3n2CC(=O)N2CCCCC2C)cc1 (centres undefined),9.59% (inactive)
19,Cc1ccc(C)c(N2CCN(C(=O)C3CCC(CNS(=O)(=O)c4cccs4)CC3)CC2)c1 (centres undefined),13.9% (inactive)
20,Cn1c(C(=O)N2CCC(C(=O)N3CCN(c4ccccc4)CC3)CC2)cc2sccc21,-0.29% (inactive)
21,O=C(CN1CCN(Cc2ccc(Cl)cc2)C1=O)NCc1ccc(F)cc1,3.6% (inactive)

row,SMILES,"activity change, negative = inhibition"
1,Cc1cc(O)c(C(c2ccccc2)N2CCN(c3ccccc3F)CC2)c(=O)n1Cc1ccco1 (centres undefined),19% (inactive)
2,Cc1cc(C)cc(NC(=O)Cc2csc(C)n2)c1,2.64% (inactive)
3,CCOc1ccc(-c2cc3c(=O)n(CC(=O)NCc4ccc(OC)cc4)ccn3n2)cc1,14.1% (inactive)
4,COc1ccc(Br)cc1C1CC(=O)Nc2c1c(C)nn2-c1nc(C)cc(C)n1 (centres undefined),-2.53% (inactive)
5,Cc1ccc(Nc2c(-c3ccc(N(C)C)cc3)nc3nc[nH]n23)cc1,-8.37% (inactive)
6,CC(C)(C)n1ncc2c(=O)n(Cc3ccc(C(=O)c4ccccc4)cc3)cnc21,1.11% (inactive)
7,COc1ccc(N2C(=O)CS(=O)(=O)C23C(=O)N(Cc2ccc(C)cc2)c2ccccc23)cc1Cl (centres undefined),40.4% (inactive)
8,CN1CCN(C2(CNC(=O)COc3ccc(C(C)(C)C)cc3)CCCCC2)CC1,16.1% (inactive)
9,CCOC(=O)C1CCCN(Cc2nc(N)nc(Nc3ccc(C)cc3)n2)C1 (centres undefined),-0.383% (inactive)
10,CCC(Sc1nnc(-c2ccc(OC)cc2)c(-c2ccc(OC)cc2)n1)C(=O)NC1CCCCC1 (centres undefined),-8.91% (inactive)
11,Cc1cccc(Cn2c(=O)n(CCC(=O)NCCc3ccc(Cl)cc3)c(=O)c3sccc32)c1,-20.1% (inactive)
12,Cc1ccccc1C(=O)Nc1cc(C)c(O)c(-c2nc3ccccc3o2)c1,-18.1% (inactive)
13,COc1ccc(NC(=O)CSc2nnc(-c3nnn(-c4ccc(F)cc4)c3C)o2)cc1,30.2% (inactive)
14,Cn1nnc2c(N3CCN(c4ccccc4)CC3)ncnc21,-12.6% (inactive)
15,COc1ccc(S(=O)(=O)n2nc(C)c(S(=O)(=O)N3CCCCCC3)c2C)cc1,-9.9% (inactive)
16,COc1cccc2cc(-c3nc(Cl)c4c5c(sc4n3)CC(C)CC5)c(=O)oc12 (centres undefined),-7.72% (inactive)
17,Cc1ccc(C)c(Oc2c(C(F)(F)F)oc3c(CN4CCN(C)CC4)c(O)ccc3c2=O)c1,11.9% (inactive)
18,CCc1nc2onc(C)c2c(=O)n1CC(=O)O,-8.95% (inactive)
19,CCCOc1ccc(C(=O)Nc2ccc3oc(-c4cccc(Cl)c4Cl)nc3c2)cc1,-2.03% (inactive)
20,CCN(Cc1ccccc1)S(=O)(=O)c1ccc2c(c1)CCCN2C(C)=O,-2.82% (inactive)
21,COc1ccc2c(c1)Cc1sc(NC(=O)c3ccccc3Br)nc1-2,-10.7% (inactive)

# Source: PubChem BioAssay AID624415 (National Center for Advancing Translational Sciences (NCATS), 2012)
